PubChem BioAssay AID1159580 (chemical genetic matrix, 2015)
Several values for one entry are separate records, joined by “and”; a condition that tells them apart may be missing. Equal entries are not always repeated. Hit rate of the full screen: of about 5,500 compounds, about 2,000 (36%) were called active. Another 18% or so got no clear call; they are omitted. Rule as the data show it: active = normalized growth mostly below about 0.91 (no sharp cut-off); inconclusive = no clear call, values can overlap the other calls; inactive = mostly above about 0.92. This is one part of the list.

Experiment: chemical genetic growth profiling, strain panel (AID 1159580);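 also: tested at 20 µM; growth read once vehicle control cultures reached saturation at 30 °C; 1 = growth at the plate median or of vehicle wells; lower values mean less growth of the strain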
Conditions: S. cerevisiae deletion strains, growth OD

Measured: normalized growth

COc1ccc2c(c1)O[C@H]1c3ccc(OC)cc3OC[C@@H]21
active: locus YDL192W, strain arf1, stronger effect = lower value 0.897 | locus YDR101C, strain arx1, stronger effect = lower value 0.911 | locus YDR318W, strain mcm21, stronger effect = lower value 0.87 | locus YDR502C, strain sam2, stronger effect = lower value 0.876 | locus YGL078C, strain dbp3, stronger effect = lower value 0.897 | locus YGL086W, strain mad1, stronger effect = lower value 0.882 | locus YGL248W, strain PDE1, stronger effect = lower value 0.863 | locus YGR135W, strain pre9, stronger effect = lower value 0.84 | locus YGR252W, strain gcn5, stronger effect = lower value 0.669 | locus YIR030C, strain dcg1, stronger effect = lower value 0.927
0.684 (active) and 0.982 (inactive): locus YJL095W, strain BCK1, stronger effect = lower value
inactive: locus YAL021C, strain ccr4, stronger effect = lower value 1.03 | locus YAL026C, strain drs2, stronger effect = lower value 1.02 | locus YAL030W, strain snc1, stronger effect = lower value 1.02 | locus YBL061C, strain skt5, stronger effect = lower value 1.02 | locus YBR009C, strain hhf1, stronger effect = lower value 1 | locus YBR021W, strain FUR4, stronger effect = lower value 0.961 | locus YBR023C, strain chs3, stronger effect = lower value 1.02 | locus YBR171W, strain sec66, stronger effect = lower value 1.03 | locus YBR229C, strain ROT2, stronger effect = lower value 0.975 | locus YBR231C, strain swc5, stronger effect = lower value 1.01 | locus YBR279W, strain paf1, stronger effect = lower value 1.02 | locus YCL011C, strain gbp2, stronger effect = lower value 1.02 | locus YCL016C, strain dcc1, stronger effect = lower value 1.03 | locus YCL029C, strain bik1, stronger effect = lower value 0.99 | locus YCL069W, strain vba3, stronger effect = lower value 1.03 | locus YCR088W, strain abp1, stronger effect = lower value 1.02 | locus YDL005C, strain med2, stronger effect = lower value 1.02 | locus YDL035C, strain GPR1, stronger effect = lower value 0.945 | locus YDL040C, strain nat1, stronger effect = lower value 1.01 | locus YDL074C, strain BRE1, stronger effect = lower value 0.911 | locus YDL101C, strain DUN1, stronger effect = lower value 0.984 | locus YDL185W, strain tfp1, stronger effect = lower value 0.98 | locus YDR001C, strain nth1, stronger effect = lower value 1.01 | locus YDR069C, strain doa4, stronger effect = lower value 1.01 | locus YDR137W, strain rgp1, stronger effect = lower value 1.06 | locus YDR150W, strain NUM1, stronger effect = lower value 0.986 | locus YDR159W, strain sac3, stronger effect = lower value 1.05 | locus YDR162C, strain NBP2, stronger effect = lower value 0.937 | locus YDR195W, strain ref2 0.976 | locus YDR297W, strain sur2, stronger effect = lower value 1.03 | locus YDR334W, strain swr1, stronger effect = lower value 1.02 | locus YDR335W, strain msn5, stronger effect = lower value 1.03 | locus YDR388W, stronger effect = lower value 0.956 | locus YDR392W, strain spt3, stronger effect = lower value 1.03 | locus YEL003W, strain gim4, stronger effect = lower value 1.02 | locus YEL037C, strain rad23, stronger effect = lower value 1.02 | locus YEL061C, strain CIN8 (second series), stronger effect = lower value 1.02 | locus YEL061C, strain CIN8, stronger effect = lower value 0.985 | locus YER015W, strain faa2, stronger effect = lower value 1.03 | locus YER016W, strain bim1, stronger effect = lower value 1.02 | locus YER110C, stronger effect = lower value 0.924 | locus YER111C, strain swi4, stronger effect = lower value 1.02 | locus YER155C, strain BEM2 (second series), stronger effect = lower value 1.04 | locus YER167W, strain BCK2, stronger effect = lower value 0.989 | locus YFR010W, strain ubp6, stronger effect = lower value 1.01 | locus YGL167C, strain pmr1, stronger effect = lower value 1.02 | locus YGL173C, strain kem1, stronger effect = lower value 1.02 | locus YGL227W, strain vid30, stronger effect = lower value 1.02 | locus YGL240W, strain doc1, stronger effect = lower value 1.03 | locus YGL253W, strain hxk2, stronger effect = lower value 1.02 | locus YGR078C, strain PAC10, stronger effect = lower value 0.928 | locus YHR013C, strain ard1, stronger effect = lower value 1.05 | locus YHR027C, strain rpn1, stronger effect = lower value 1.02 | locus YHR030C, strain SLT2, stronger effect = lower value 0.977 | locus YHR079C, strain IRE1 (second series), stronger effect = lower value 0.95 | locus YHR079C, strain IRE1, stronger effect = lower value 0.964 | locus YHR094C, strain hxt1, stronger effect = lower value 0.968 | locus YHR129C, strain ARP1, stronger effect = lower value 1 | locus YHR142W, strain chs7, stronger effect = lower value 1.02 | locus YHR200W, strain rpn10, stronger effect = lower value 0.944 | locus YIL066C, strain RNR3, stronger effect = lower value 0.977 | locus YIL073C, strain SPO22, stronger effect = lower value 0.961 | locus YIL125W, strain kgd1, stronger effect = lower value 0.973 | locus YJL092W, strain hpr5, stronger effect = lower value 1.02 | locus YJL095W, strain BCK1 (second series), stronger effect = lower value 1.01 | locus YJL115W, strain asf1, stronger effect = lower value 1.03 | locus YJL129C, strain trk1, stronger effect = lower value 1.05 | locus YJL134W, strain LCB3, stronger effect = lower value 0.992 | locus YJL154C, strain vps35, stronger effect = lower value 1.02 | locus YJL164C, strain tpk1, stronger effect = lower value 1.02 | locus YJL166W, strain qcr8, stronger effect = lower value 1.02 | locus YJL168C, strain set2, stronger effect = lower value 0.955 | locus YJL187C, strain SWE1 (second series), stronger effect = lower value 0.96 | locus YJL187C, strain SWE1, stronger effect = lower value 1.02 | locus YJR066W, strain TOR1, stronger effect = lower value 0.927
